From the supplement of paper PMC13380429

What was measured:
[1] = tested on: Vero E6 infected with SARS-CoV-2; test: morphology score (similarity to uninfected cells); higher = more like uninfected cells; conditions: 24 h
[2] = tested on: Vero E6 infected with SARS-CoV-2; test: SARS-CoV-2 infection rate relative to infected DMSO; higher = more infection, active = 60 or less; conditions: 24 h

SMILES	morphology score [1]	SARS-CoV-2 infection rate [2]
Cc1cc(NC(=O)Nc2ccc(F)c(F)c2)n(-c2ccccc2)n1 (10 µM)	0.105	102% (inactive)
COc1cc(Oc2ccnc3cc(OC)c(OC)cc23)ccc1NC(=O)NC(C)c1nccs1 (stereo unspecified) (10 µM)	0.332	101% (inactive)
CC1Cc2ccccc2N1NC(=O)c1ccc(Cl)c(S(N)(=O)=O)c1 (stereo unspecified) [indapamide] (10 µM)	0.0243	112% (inactive)
O=C1CC[C@@](c2ccccc2)(C2CCN(Cc3ccc(I)cc3)CC2)C(=O)N1 [iododexetimide] (10 µM)	-0.0136	100% (inactive)
CO/N=C(\C(=O)N[C@@H]1C(=O)N2C(C(=O)O)=C(COC(N)=O)CS[C@H]12)c1ccco1 (10 µM)	0.0841	98.5% (inactive)
Fc1ccccc1CNCc1ccc(-c2ccnc3[nH]ccc23)cc1 (10 µM)	-0.0487	116% (inactive)
O=c1c2ccccc2oc2ccccc12 [xanthone] (10 µM)	0.219	104% (inactive)
CC/C=C(\C(=O)N[C@@H]1C(=O)N2C(C(=O)OCOC(=O)C(C)(C)C)=C(COC(N)=O)CS[C@H]12)c1csc(N)n1 [cefcapene-pivoxil] (10 µM)	-0.175	114% (inactive)
CCC1(c2c[nH]cn2)Cc2ccccc2C1 [atipamezole] (10 µM)	-0.114	112% (inactive)
CCCCCCCCCCCCCCCc1cccc(OCC(=O)NCCO)c1 (10 µM)	-0.00804	106% (inactive)
CCCCc1nc(-c2ccc(OCCCN(CC)CC)cc2)cn1-c1ccc(Oc2ccc(Cl)cc2)cc1 [azeliragon] (0.833333 µM)	0.129	93% (inactive)
Cc1cccc(C)c1NC(=O)CC12CCCN1CCC2 [pilsicainide] (10 µM)	-0.223	115% (inactive)
CN(C)CCc1c[nH]c2ccc(CS(=O)(=O)N3CCCC3)cc12 [almotriptan] (10 µM)	0.00995	110% (inactive)
CN(C)CCOc1ccc(-c2nc(-c3ccncc3)c(-c3ccc4c(c3)CC/C4=N\O)[nH]2)cc1 (10 µM)	-0.0571	96% (inactive)
CC[C@@H]1Cn2c(c3nc(-c4ccccc4)nc-3n(C)c2=O)N1 (10 µM)	0.14	90.5% (inactive)
CCN(CC)CCCCN1c2ccccc2Oc2ccc(Cl)cc21 (0.833333 µM)	0.331	93% (inactive)
Cc1c(O)cccc1C(=O)N[C@@H](CSc1ccccc1)[C@H](O)CN1C[C@H]2CCCC[C@H]2C[C@H]1C(=O)NC(C)(C)C [nelfinavir] (10 µM)	0.722	47.5% (active)
Cc1cc(Nc2ncc(Cl)c(Nc3ccccc3S(=O)(=O)C(C)C)n2)c(OC(C)C)cc1C1CCNCC1 [ceritinib] (0.833333 µM)	0.182	104% (inactive)
CN(C)CC[C@@]1(c2ccc(Cl)cc2)Cc2ccccc2C(=O)O1 (racemic) (10 µM)	-0.1	106% (inactive)

SMILES	morphology score [1]	SARS-CoV-2 infection rate [2]
CC1C=CC=CCCC=CC=CC=CC=CC(OC2OC(C)C(O)C(N)C2O)CC2OC(O)(CC(O)C(O)CCC(O)CC(O)CC(O)CC(=O)OC(C)C(C)C1O)CC(O)C2C(=O)O (stereo unspecified) [nystatin] (10 µM)	-0.0648	116% (inactive)
c1ccc2sc(SNC3CCCCC3)nc2c1 [N-cyclohexyl-2-benzothiazolesulfenamide] (10 µM)	-0.00896	106% (inactive)
CCc1c(-c2ccccc2)c(-c2ccccc2)nn1-c1ccccc1-c1cccc(OCC(=O)O)c1 (10 µM)	0.0748	96.5% (inactive)
CC1(C)OC[C@H](NC(=O)Nc2ccc(Br)cc2Br)[C@H](c2ccccc2)O1 (10 µM)	-0.142	112% (inactive)
Cc1cc(Nc2cc(N3CCN(C)CC3)nc(Sc3ccc(NC(=O)C4CC4)cc3)n2)n[nH]1 [tozasertib] (10 µM)	0.292	119% (inactive)
Cc1oc(=O)oc1CN1CCN(c2cc3c(cc2F)c(=O)c(C(=O)O)c2n3C(C)S2)CC1 (stereo unspecified) [prulifloxacin] (10 µM)	0.197	97% (inactive)
Cc1nc2ccccn2c(=O)c1CCN1CCC(C(=O)c2ccc(F)cc2)CC1 [pirenperone] (10 µM)	0.172	108% (inactive)
CC[C@H](C)[C@H](N)C(=O)O [isoleucine] (10 µM)	0.202	106% (inactive)
O=C1C(O)=C(O)C(=O)C(O)=C1O [tetroquinone] (10 µM)	0.0422	106% (inactive)
O=C(Nc1ccncc1)c1cc([N+](=O)[O-])ccc1Cl (10 µM)	0.143	87% (inactive)
C=CCN1C[C@H](C)N([C@H](c2ccc(C(=O)N(CC)CC)cc2)c2cccc(OC)c2)C[C@H]1C (10 µM)	-0.00563	106% (inactive)
Cc1ccc(S(=O)(=O)NC2c3ccccc3Oc3ccccc32)cc1 (10 µM)	0.173	95.5% (inactive)
CC1CCC(NC(=O)N(CCCl)N=O)CC1 (stereo unspecified) [semustine] (10 µM)	-0.0906	116% (inactive)
O=C(O)[C@H]1O[C@@H](Oc2cc3oc(-c4ccccc4)cc(=O)c3c(O)c2O)[C@H](O)[C@@H](O)[C@@H]1O [baicalin] (10 µM)	0.165	100% (inactive)
CCCCCN(CCCOC)C(=O)[C@@H](CCC(=O)O)NC(=O)c1ccc(Cl)c(Cl)c1 [dexloxiglumide] (10 µM)	0.0908	107% (inactive)
Cc1ccc(-n2sc(=O)n(Cc3ccc(F)cc3)c2=O)cc1 (10 µM)	0.218	96% (inactive)
COc1ccc(C[C@H]2NC[C@H](O)[C@H]2OC(C)=O)cc1 [anisomycin] (0.833333 µM)	0.045	102% (inactive)
Cc1ccc(/N=C/N(C)/C=N/c2ccc(C)cc2C)c(C)c1 [amitraz] (10 µM)	0.147	106% (inactive)
CC(=O)CC(=O)O [lithium-acetoacetate] (10 µM)	0.0997	102% (inactive)
